Sampled rows, rich in hits. Any-hit rate of the full collection: about 5.8%.
SW480 rerep = DNA re-replication induction in SW480 cells; SW480 DNA re-replication, Hoechst DNA content imaging, 48 h; AID 624297; Potency, µM (doses to about 46.1 µM), for inactives: top-dose re-replication activation, hits mostly activators; 340,000 compounds, 1.8% hits; note: % of control where 0% means no effect; nearly all actives have a fitted effect of over 55% in size
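Image-based read-out: total Hoechst fluorescence of nuclei (405 nm excitation, 500-530 nm emission), with hits raising the fraction of high-intensity nuclei. SW480 colon cells incubated 48 hr with compounds at 37 C.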
KB-V1 cytotox = kills drug-selected multidrug resistant KB-V1 cells; KB-V1 MDR cells viability, CellTiter-Glo, 72 h; AID 1347076; 400,000 compounds, 3.4% hits; Potency, µM (top dose mostly 46.1 µM), usual class: cytotoxic; note: % is set by controls: 0 for no effect and ±100 for the full control effect; nearly all actives have a fitted effect of over 60% in size
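Luminescent ATP read-out (CellTiter-Glo, 10 min) measures survival of drug-selected KB-V1 MDR cells after 72 h, 37 degrees C compound exposure. Medium: phenol-red-free DMEM, 10% FBS. Values from fitted concentration-response curves.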
KB-3-1 tox = KB-3-1 parental cell cytotoxicity. KB-3-1 viability, CellTiter-Glo ATP luminescence, 72 h. Potency, µM (titrated, usually from 46.1 µM), actives largely listed as cytotoxic. 400,000 compounds, 1.4% hits; note: % is set by controls: 0 for no effect and ±100 for the full control effect; nearly all actives have a fitted effect of over 60% in size
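KB-3-1 cells, DMEM (no phenol red) + 10% FBS; compound by pin transfer, 72 h, 37 °C. Readout: CellTiter-Glo luminescence after 10 min. Data normalized, curve-fitted.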
ALOX12 inh = ALOX12 (human) lipoxygenase inhibition. purified 12hLO, xylenol orange hydroperoxide absorbance. Potency, µM (highest dose often 108 µM), without a hit: at the highest dose activity change, negative = inhibition, hits mostly inhibitors. 580,000 compounds, 1.1% hits; note: % is set by controls: 0 for no effect and ±100 for the full control effect
Target sequence (P18054 whole entry, looked up): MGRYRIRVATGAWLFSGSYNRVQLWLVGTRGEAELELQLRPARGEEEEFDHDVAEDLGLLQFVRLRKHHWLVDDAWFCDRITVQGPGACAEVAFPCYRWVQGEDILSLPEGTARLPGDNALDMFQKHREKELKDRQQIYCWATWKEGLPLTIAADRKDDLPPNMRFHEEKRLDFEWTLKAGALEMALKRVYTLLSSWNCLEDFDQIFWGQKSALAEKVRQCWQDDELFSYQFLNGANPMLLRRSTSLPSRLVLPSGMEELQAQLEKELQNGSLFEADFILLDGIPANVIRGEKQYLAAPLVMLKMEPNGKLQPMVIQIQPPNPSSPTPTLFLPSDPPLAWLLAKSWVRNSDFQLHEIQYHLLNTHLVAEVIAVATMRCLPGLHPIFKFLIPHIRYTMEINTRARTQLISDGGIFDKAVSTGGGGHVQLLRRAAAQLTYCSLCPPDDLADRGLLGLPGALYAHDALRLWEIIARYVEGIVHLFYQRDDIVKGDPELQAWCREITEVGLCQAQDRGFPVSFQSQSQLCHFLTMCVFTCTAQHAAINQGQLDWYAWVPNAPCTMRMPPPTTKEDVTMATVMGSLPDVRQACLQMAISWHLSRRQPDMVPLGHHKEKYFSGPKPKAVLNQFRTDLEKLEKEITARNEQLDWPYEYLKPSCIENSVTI
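Purified human 12hLO (150 nM final) in 25 mM Hepes, 0.01% Triton X-100, pH 7.0 was preincubated 15 min at room temperature with compound. Then 40 uM arachidonic acid was added, 30 min. Hydroperoxide was read by Fe-XO absorbance ratio 573/405 nm.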
PINK1 modulator = PINK1 expression modulation; PINK1 immunofluorescence, high-content cytometry, 24 h; Potency, µM (highest dose often 76.6 µM), for the others: at the top dose activation (PINK1 increase), usual class: activators; 410,000 compounds, 0.2% hits; AID 624263; active = well fitted activation curve with a large enough effect; inconclusive = small, poorly fitted or top-dose-only effect; cell line not stated here; note: % of control where 0% means no effect; nearly all actives have a fitted effect of over 65% in size
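PINK1 protein level read as immunofluorescence by microplate cytometer in a fixed, stained stable cell line after 24 h exposure to five compound concentrations, with CCCP as control.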
MCF10A rerep = inducers of DNA re-replication in MCF 10A breast cells | MCF 10A DNA re-replication, Hoechst nuclear intensity, 48 h | Potency, µM (doses to about 46.1 µM), inactives show at the top dose activity, positive = re-replication, actives largely listed as activators | 350,000 compounds, 2.9% hits; note: % of control where 0% means no effect; nearly all actives have a fitted effect of over 50% in size
Numbers without * were called inactive; ! = a repeat was not active; [ ] = dose if it differs, or a comment. Unless noted, calls come from the whole dose curve; as a rule, active = well fitted curve in the direction sought with a large enough effect; inconclusive = small, poorly fitted or top-dose-only effect, or another doubt; inactive = no such curve, though single readings can be large; an effect the other way counts as inactive or inconclusive. Potency is the fitted concentration of half-maximal effect.

Screening CCOC(=O)Cc1csc(NC(=O)CSc2nnc(-n3nc(C)cc3C)c3ccccc23)n1 returned SW480 rerep -1%, KB-V1 cytotox 21µM*, KB-3-1 tox inactive, ALOX12 inh 13%, PINK1 modulator 0%[38.3 µM] and MCF10A rerep 19%.
Screening CCSc1nc(C2CC2)cc(-c2cccs2)c1C#N returned SW480 rerep inconclusive, KB-V1 cytotox inactive, KB-3-1 tox inactive, ALOX12 inh -9%, PINK1 modulator inconclusive and MCF10A rerep inconclusive.
For O=C(NC(c1ccccc1)c1ccccc1)c1ccc(Br)o1 the results were SW480 rerep inconclusive, KB-V1 cytotox inactive, KB-3-1 tox inactive, ALOX12 inh 7%[57.4 µM], PINK1 modulator 5% and MCF10A rerep 13%.
For CCOc1ccc(CCN2C(=S)N([C@@H](Cc3ccccc3)CN3CCC[C@@H]3CN3C(=S)NC[C@@H]3CC(C)C)C[C@@H]2Cc2ccccc2)cc1 the results were KB-V1 cytotox inconclusive, KB-3-1 tox inactive, ALOX12 inh inconclusive and PINK1 modulator 2%.
For CC1CCCN(C(=O)c2cccc(S(=O)(=O)Nc3cc(C(F)(F)F)ccc3Cl)c2)C1 (configuration not stated) the results were SW480 rerep -101%, KB-V1 cytotox 18µM*, KB-3-1 tox inactive, ALOX12 inh 87%, PINK1 modulator 1% and MCF10A rerep inconclusive.
For COc1cc(NC(=O)c2ccc(-c3c(C)noc3C)c3ccoc23)cc(OC)c1OC the results were KB-V1 cytotox 5.8µM*, KB-3-1 tox inconclusive, ALOX12 inh 4% and PINK1 modulator 14%.
Screening Cc1[nH]c(C(=O)O)c(C#N)c1C(=O)c1ccccc1 returned SW480 rerep -5%, KB-V1 cytotox inconclusive, KB-3-1 tox inactive, ALOX12 inh 0%, PINK1 modulator 3% and MCF10A rerep 0%.
`O=C1COc2ccc(-c3ccoc3)nc2CN1Cc1ccccc1` gave ALOX12 inh -19%[176 µM].
For O=C(c1ccco1)N1CCC2(CC1)NCCc1c2[nH]c2ccccc12 the results were ALOX12 inh 18%.
`O=C(CSc1ncc(C(F)(F)F)cc1Cl)N1CCN(S(=O)(=O)c2ccc3ccccc3c2)CC1` gave SW480 rerep 6%, KB-V1 cytotox 5.8µM*, KB-3-1 tox inactive, ALOX12 inh 0%, PINK1 modulator 0%[38.3 µM] and MCF10A rerep 18%.
For CCOc1ccc(NC(=O)CCC(=O)NNC(=O)COc2ccc(C)cc2)cc1 the results were SW480 rerep -1%, KB-V1 cytotox inactive, KB-3-1 tox inactive, ALOX12 inh -2%, PINK1 modulator 5% and MCF10A rerep -4%.
For CC(C)c1ccc(/C=C(/C#N)C(=O)Nc2cccc3ncccc23)cc1 the results were ALOX12 inh 16µM*.
`Cc1ccc(S(=O)(=O)N2CC3(C)CN(S(=O)(=O)c4ccc(C)cc4)CC(C)(C2)C3=O)cc1` gave SW480 rerep 7%, KB-V1 cytotox 0.73µM*, KB-3-1 tox inactive, ALOX12 inh 2%, PINK1 modulator inconclusive and MCF10A rerep 6%.
Screening Brc1ccc(-c2ccc(/C=N/Nc3nc(N4CCOCC4)nc(N4CCOCC4)n3)o2)cc1 returned SW480 rerep inconclusive, KB-V1 cytotox inactive, KB-3-1 tox inactive, ALOX12 inh -7%, PINK1 modulator 4% and MCF10A rerep 5%.
For COc1cccc(CSc2nc(N)cc(N)n2)c1 the results were SW480 rerep inconclusive, KB-V1 cytotox inactive, KB-3-1 tox inactive, ALOX12 inh 0%, PINK1 modulator 3% and MCF10A rerep -8%.
`CCc1ccc(-c2cc(C)no2)cc1S(=O)(=O)N1CCOc2ccccc21` gave SW480 rerep 26%, KB-V1 cytotox 21µM*, KB-3-1 tox inactive, ALOX12 inh 0%, PINK1 modulator 4% and MCF10A rerep inconclusive.
Screening Cc1cc(C)c(Cc2c(C)nc3c(C(=O)NCc4ccco4)cnn3c2C)c(C)c1 returned SW480 rerep -3%, KB-V1 cytotox 2.9µM*, KB-3-1 tox 21µM*, ALOX12 inh inconclusive, PINK1 modulator 4% and MCF10A rerep inconclusive.
CN(CC(=O)NC(N)=O)Cc1ccsc1 was read as ALOX12 inh 82%.
`O=C(Nc1ccc(OC(F)F)cc1)c1cc(S(=O)(=O)N2CCOCC2)ccc1N1CCCC1` gave SW480 rerep -2%, KB-V1 cytotox 9.2µM*, KB-3-1 tox inactive, ALOX12 inh 116%, PINK1 modulator 0% and MCF10A rerep -3%.
CCOC(=O)N1CCN(C(=O)COc2ccc3c(c2)C(=O)CC2(CCN(C(C)=O)CC2)O3)CC1 was read as SW480 rerep -7%, KB-V1 cytotox inactive, KB-3-1 tox inactive, ALOX12 inh 26%, PINK1 modulator -2%[38.3 µM] and MCF10A rerep -3%.
O=C(NC1CCCCC1)c1cccc2ncccc12 was read as ALOX12 inh -1%.
O=C(COCc1nnc(C(=O)Nc2cccc(F)c2)s1)NCCc1ccco1 was read as ALOX12 inh -59%.
`COCCNc1nc2nonc2nc1N(C)Cc1cccc2cnccc12` gave SW480 rerep 4.6µM*, KB-V1 cytotox inactive, KB-3-1 tox inactive, ALOX12 inh inconclusive, PINK1 modulator 0% and MCF10A rerep -2%.
`CCOC(=O)c1cc2cccc(OC)c2o1` gave ALOX12 inh -34%.
Screening Cc1nn(-c2nc3ccccc3[nH]2)c(N)c1-c1ccc(Cl)cc1 returned SW480 rerep inconclusive, KB-V1 cytotox 18µM*, KB-3-1 tox inconclusive, ALOX12 inh 0%, PINK1 modulator 9% and MCF10A rerep inconclusive.
Screening CCN(CC(=O)NC(C)(C)C)C(=O)c1ccc(C#N)cc1 returned ALOX12 inh 51%.
COc1ccccc1-n1c(SCC(=O)NC2CCS(=O)(=O)C2)nc2cc([N+](=O)[O-])ccc21 (configuration not stated) was read as SW480 rerep 0%, KB-V1 cytotox inactive, KB-3-1 tox inactive, ALOX12 inh -1%, PINK1 modulator 1% and MCF10A rerep -1%.
For Cc1ccccc1Nc1nnc(SCC(=O)Nc2ccccc2[N+](=O)[O-])s1 the results were SW480 rerep -5%, KB-V1 cytotox inactive, KB-3-1 tox inactive, ALOX12 inh -14%, PINK1 modulator 1% and MCF10A rerep -4%.

Screening results: PubChem, National Center for Advancing Translational Sciences (NCATS)
